CCHFV vOTU inh: blocks the CCHF virus ovarian tumor domain protease. CCHFV vOTU protease, Pep-AMC fluorescence. inhibition, % at 11.5 µM. actives 0.55% (n = 370,000). AID 651958; further: 0% = vehicle wells with enzyme and 100% = no enzyme wells
FBA Mtb inh: inhibits M. tuberculosis FBA enzyme. P9WQA3. AID 588726. actives 2.3% (n = 360,000). inhibition, % at 1 µM. purified M. tuberculosis FBA, fluorescence read-out; in the data active means inhibition above about 27%;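 further: 0% = vehicle and 100% = reference inhibitor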
Target sequence (P9WQA3 whole entry, looked up): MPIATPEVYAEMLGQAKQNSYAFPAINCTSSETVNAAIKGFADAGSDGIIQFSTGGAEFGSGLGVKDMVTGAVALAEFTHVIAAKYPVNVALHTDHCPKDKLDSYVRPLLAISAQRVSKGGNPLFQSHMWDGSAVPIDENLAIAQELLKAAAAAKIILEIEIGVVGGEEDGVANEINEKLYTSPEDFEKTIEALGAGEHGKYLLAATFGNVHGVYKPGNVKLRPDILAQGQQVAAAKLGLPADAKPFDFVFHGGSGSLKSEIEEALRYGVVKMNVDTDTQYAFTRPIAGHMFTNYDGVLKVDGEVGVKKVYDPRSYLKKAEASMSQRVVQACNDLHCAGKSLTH
GDH-TPI inh: GDH-TPI coupled enzyme inhibition counter-screen | GDH-TPI coupled enzyme counterscreen, NADH absorbance | inhibition, % at 4.8 µM | actives 1.2% (n = 360,000);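 further: 0% = DMSO wells and 100% = wells lacking the enzyme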
3CLpro inhibitor: SARS-CoV 3CLpro protease inhibition | inhibition, % at 6 µM | actives 0.14% (n = 290,000) | P0C6X7 | recombinant SARS-CoV 3CLpro, quenched FRET peptide cleavage; in the data active means inhibition above about 12%
RecA splice inh: Mtb RecA intein splicing inhibition; P9WHJ3; cell-free RecA intein splicing, fluorescence; inhibition, % (concentration not given with the values); actives 0.75% (n = 290,000); AID 2221; in the data active means inhibition above about 30%;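 further: 0% = vehicle wells and 100% = reference inhibitor control wells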
DUSP3 inh: blocks human VHR1 dual specificity phosphatase. P51452. recombinant VHR phosphatase, pNPP absorbance. inhibition, % at 13.3 µM. actives 0.52% (n = 290,000). AID 1654; in the data active means inhibition above about 50%
* = called active by the depositor; i = inactive; nt = no result shown; + = active, no number. Most compounds without a hit are left out; they make up all but 4.7% or so of the library. Unless noted, no stated cut-off is given here; in the data, active means inhibition above about 30%; inactive means the rest.

SMILES	CCHFV vOTU inh	FBA Mtb inh	GDH-TPI inh	3CLpro inhibitor	RecA splice inh	DUSP3 inh
Cc1csc(NC(=O)/C=C/c2ccc3c(c2)OCO3)n1	0	-1	35*	-1	1	2
Cn1c(-c2ccc(Br)o2)nc2ccccc21	8	1	9	1	1	22
O=S1(=O)c2ccc(Br)cc2OC[C@@H](c2ccccc2)N1Cc1cn(CCC2OCCCO2)nn1	5	nt	nt	nt	nt	nt
Cc1cc(C)n2nc(N)nc2n1	5	1	5	nt	nt	nt
CCCCc1c(-c2ccccc2OC)ncn1Cc1c(Cl)cccc1Cl	12	nt	nt	nt	nt	nt
Cc1ccc(/C=N/NC(=O)c2nnn(-c3nonc3N)c2-c2ccc3c(c2)OCO3)s1	5	0	47*	9	0	-15
CCC(C)(C)C(=O)N1CCC(C(=O)NC2CCCc3ccccc32)CC1 (stereo unspecified)	-8	nt	nt	nt	nt	nt
Cc1cncc(NCc2cccc(Cl)c2)n1	-90	118*	4	nt	nt	nt
COc1cccc(CN(C(=O)/C=C/c2ccc(Cl)cc2)C2CCS(=O)(=O)C2)c1 (stereo unspecified)	-13	-4	-5	-3	0	51*
CCC(=O)N1CCCC(C)(C(=O)Nc2nccc3cccnc23)C1 (stereo unspecified)	7	1	15	nt	nt	nt
Cc1cc(C)c2c(n1)nn1c(NCCOCCO)cc(C)nc21	-271	+	1	0	-143	16
Cc1c(C)c2ccc(OCC(=O)N3CC[C@@]4(O)CCCC[C@H]4C3)cc2oc1=O	-33	87*	9	0	-1	33
CN1CCCC(C)(C(=O)Nc2cccc(Oc3ccccc3)c2)C1 (stereo unspecified)	-6	0	9	nt	nt	nt
C=C1CC(COc2ccc3c(C)c(Cl)c(=O)oc3c2)(c2ccccc2)OC1=O (stereo unspecified)	-27	121*	19	nt	nt	nt
CC1CC(C)CN(C(=O)/C=C/c2ccc(S(=O)(=O)N3CCOCC3)cc2)C1 (stereo unspecified)	9	2	-3	nt	nt	nt
Cc1ccccc1N1CCN(C2=Nc3ccccc3Sc3ccccc32)CC1	-2	nt	nt	nt	nt	nt
O=C(CN1C(=O)c2ccccc2S1(=O)=O)c1ccc(O)c(O)c1	-4	0	59*	4	-4	10
CCOCCCn1c(=NC(C)=O)c(C#N)cc2c(=O)n3ccccc3nc21	-334	+	24	0	i	27
COc1ccc(NC(=O)/C=C/c2c(Cl)nc3ccccn23)cc1	20	-4	23	-3	5	15
O=C(N/N=C/c1cccc(F)c1)c1c(O)c2ccccc2[nH]c1=O	-15	-2	2	-4	-2	-2
COc1ccc(/C=C2\SC(=O)N(CCC(=O)Nc3ccc(S(=O)(=O)Nc4nccs4)cc3)C2=O)cc1	28	-4	27	0	-3	2
CN=C(Nc1ccc(Cl)cc1)c1cccc(C(F)(F)F)c1	-3	-1	7	-2	-2	9
COC(=O)N/N=C/c1ccc(-c2cccc(Cl)c2)o1	13	-6	31*	2	0	2
N=C1/C(=C\c2ccc(SCc3ccccc3)o2)C(=O)N=C2SC(CC(=O)N3CCOCC3)=NN12	18	-3	39*	2	-2	7
N#Cc1c(N)nc2c(c1-c1ccc3c(c1)OCO3)CCc1ccccc1-2	-55	31*	0	4	-3	11
SMILES	CCHFV vOTU inh	FBA Mtb inh	GDH-TPI inh	3CLpro inhibitor	RecA splice inh	DUSP3 inh
COc1ccc(C(=O)N/N=C\c2ccc(OC)c(COc3ccccc3Br)c2)c(OC)c1	-3	8	35*	1	5	10
CCOC(=O)c1c(-c2ccccc2)oc2ccc(OC(C)C(=O)O)cc12 (stereo unspecified)	-67	165*	14	3	3	29
COc1cc(C=Cc2nnc3c4ccccc4cnn23)cc(OC)c1OC	-1	-1	55*	nt	nt	nt
O=S(=O)(c1cccs1)N1CCCc2nc(-c3ccc(F)cc3)ccc21	-5	nt	nt	nt	nt	nt
COc1ccc(C2C(C(=O)Nc3cc(Cl)ccc3F)CCC(=O)N2c2ccc(OC)cc2)cc1 (stereo unspecified)	2	nt	nt	nt	nt	nt
CCCNc1nc2nc3ccccn3c(=O)c2cc1C(=O)NCCN1CCOCC1	-92	155*	4	-6	i	25

Compound activity (PubChem)
